Test systems include RPMI-8226 leukemia; OVCAR-8 ovarian; OVCAR-5 ovarian; OVCAR-4 ovarian; SK-OV-3 ovarian; IGROV1 ovarian; OVCAR-3 ovarian; HS 578T breast; NCI/ADR-RES ovarian; T-47D breast; BT-549 breast; MDA-MB-435 melanoma; SW-620 colon; MCF7 breast; HCT-116 colon; HCC-2998 colon; KM12 colon.
What all share (test): NCI-60 one-dose screen, 48 h (100 = growth as untreated, 0 = no growth, -100 = all killed)
What all share (details): 10 µM unless noted

The panel holds about 83,000 compounds, 20% with a hit somewhere; the sample as a whole holds those more often.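 A percent growth of 40 corresponds to 60% growth inhibition; 0 means no net growth; -100 means all cells died. Active threshold: below 10.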 Values without a mark were called inactive. Active and inactive are the calls of the source.

On to `O=C1Nc2ccc(F)cc2/C1=C/c1nc(-c2ccc(F)cc2)n2ccccc12`, for which the growth with RPMI-8226 leukemia is 117%; with OVCAR-8 ovarian it was 97.7%; in the assay with OVCAR-5 ovarian, 94.7%; in the assay on OVCAR-4 ovarian, 96.3%; with SK-OV-3 ovarian, 108%; in the assay with IGROV1 ovarian it was 97.8%. Further, the growth was 112% with OVCAR-3 ovarian; 100% in the assay on HS 578T breast; 112% in the assay on NCI/ADR-RES ovarian; 96.6% in the assay with T-47D breast; 96.8% with BT-549 breast; 85% in the assay on MDA-MB-435 melanoma. The growth is 80.1% in the assay with SW-620 colon; 85.6% in the assay on MCF7 breast; 91.1% in the assay on HCT-116 colon; 108% in the assay on HCC-2998 colon; 87.6% with KM12 colon.

Regarding `O=C1C(Cl)=C(N=Nc2c(Cl)c(O)c3ccccc3c2O)C(=O)c2ccccc21`, the growth with RPMI-8226 leukemia is 69.2%; in the assay on OVCAR-8 ovarian, 79.1%; in the assay on OVCAR-5 ovarian, 121%; in the assay with OVCAR-4 ovarian it was 72.3%; with SK-OV-3 ovarian, 89.8%; with IGROV1 ovarian it was 60.1%. For the same molecule, the growth with OVCAR-3 ovarian was 24.3%; in the assay with HS 578T breast, 55.3%; in the assay with NCI/ADR-RES ovarian, 73.8%; with T-47D breast it was 66.9%; in the assay on BT-549 breast, 62%; in the assay with MDA-MB-435 melanoma it was -31.7% (active). The growth in the assay with SW-620 colon was 90%; in the assay with MCF7 breast it was 62.6%; with HCT-116 colon, 70.4%; in the assay with HCC-2998 colon, 74.4%; in the assay on KM12 colon, 86.4%.

Turning to `C=C(C)[C@@H]1C[C@H](O)Cc2cc(Cl)cc(Cl)c2N1`, the growth in the assay with RPMI-8226 leukemia is 116%; in the assay with OVCAR-8 ovarian it was 99.6%; in the assay on OVCAR-5 ovarian it was 81.9%; with OVCAR-4 ovarian it was 103%; in the assay on SK-OV-3 ovarian it was 101%; in the assay on IGROV1 ovarian, 105%. Also, the growth is 108% with OVCAR-3 ovarian; 100% in the assay with HS 578T breast; 102% with NCI/ADR-RES ovarian; 99.3% with T-47D breast; 105% in the assay on BT-549 breast; 105% in the assay on MDA-MB-435 melanoma. The growth in the assay on SW-620 colon was 105%; in the assay with MCF7 breast, 103%; in the assay on HCT-116 colon, 99.5%; in the assay with HCC-2998 colon, 105%; in the assay with KM12 colon, 107%.

For `CCOC(=O)c1c(NC(=O)C2CCCCC2C(=O)O)sc2c1CCCC2` (configuration not stated), the growth in the assay with RPMI-8226 leukemia was 105%; in the assay with OVCAR-8 ovarian, 96.7%; in the assay with OVCAR-5 ovarian it was 106%; with OVCAR-4 ovarian it was 100%; with SK-OV-3 ovarian, 97.9%; in the assay with IGROV1 ovarian, 105%. Also, the growth in the assay with OVCAR-3 ovarian is 106%; in the assay on HS 578T breast, 103%; with NCI/ADR-RES ovarian, 106%; in the assay on T-47D breast, 103%; in the assay on BT-549 breast, 102%; with MDA-MB-435 melanoma, 97.4%. The growth with SW-620 colon is 101%; with MCF7 breast, 98.1%; with HCT-116 colon, 109%; in the assay with HCC-2998 colon, 110%; in the assay with KM12 colon it was 109%.

On to `CCn1c2c(c3ccccc31)SC1c3cccn3CCN1C2=S` (configuration not stated), for which the growth is 76.7% with RPMI-8226 leukemia; 94.4% in the assay on OVCAR-8 ovarian; 104% in the assay with OVCAR-5 ovarian; 54.5% with OVCAR-4 ovarian; 99.9% in the assay on SK-OV-3 ovarian; 80% in the assay with IGROV1 ovarian. In addition, the growth in the assay with OVCAR-3 ovarian was 100%; in the assay on HS 578T breast, 81.2%; in the assay with NCI/ADR-RES ovarian it was 102%; in the assay on T-47D breast it was 41.9%; with BT-549 breast, 140%; with MDA-MB-435 melanoma, 91.5%. The growth in the assay with SW-620 colon is 95.2%; in the assay with MCF7 breast it was 53.8%; with HCT-116 colon, 98.2%; with HCC-2998 colon, 99.6%; in the assay on KM12 colon it was 96.4%.

As for `CCC(CC)NCCCCCNc1cc(OC)cc2cccnc12`, the growth with RPMI-8226 leukemia is 115%; in the assay on OVCAR-8 ovarian, 93.5%; in the assay with OVCAR-5 ovarian, 88.9%; with OVCAR-4 ovarian, 32.1%; in the assay on SK-OV-3 ovarian, 97.7%; with IGROV1 ovarian it was 111%. The growth is 83.3% in the assay on OVCAR-3 ovarian; 91.2% in the assay on HS 578T breast; 83.3% in the assay with NCI/ADR-RES ovarian; 73.8% with T-47D breast; 88% in the assay with BT-549 breast; 107% in the assay on MDA-MB-435 melanoma. Besides, the growth with SW-620 colon was 95.4%; in the assay on MCF7 breast it was 58.4%; with HCT-116 colon it was 90.5%; in the assay with HCC-2998 colon it was 117%; in the assay with KM12 colon, 98.6%.

For `CCN1CCN(c2cc(-c3cn[nH]c3-c3cc(C)cc(OC)c3)nc(-c3cccnc3)n2)CC1`, the growth with RPMI-8226 leukemia is 86.2%; in the assay with OVCAR-8 ovarian it was 79.6%; in the assay with OVCAR-5 ovarian it was 124%; in the assay with OVCAR-4 ovarian it was 94%; in the assay with SK-OV-3 ovarian, 116%; in the assay on IGROV1 ovarian it was 84.4%. Also, the growth was 67.6% with OVCAR-3 ovarian; 68.8% with HS 578T breast; 91.5% in the assay on NCI/ADR-RES ovarian; 83.1% in the assay with T-47D breast; 92.9% in the assay on BT-549 breast; 81.2% in the assay on MDA-MB-435 melanoma. Also, the growth is 82.6% with SW-620 colon; 82.6% with MCF7 breast; 38.4% with HCT-116 colon; 91.3% with HCC-2998 colon; 50.6% in the assay on KM12 colon.

For the molecule `CN(CC(=O)Nc1nc2ccccc2[nH]1)S(=O)(=O)c1ccc(Cl)cc1`, the growth in the assay on RPMI-8226 leukemia is 57.5%; in the assay with OVCAR-8 ovarian it was 95.2%; with OVCAR-5 ovarian, 96.4%; in the assay on OVCAR-4 ovarian, 93.6%; in the assay with SK-OV-3 ovarian it was 96.5%; with IGROV1 ovarian, -28.9% (active). For the same molecule, the growth in the assay on OVCAR-3 ovarian was 91%; in the assay on HS 578T breast, 87.2%; in the assay with NCI/ADR-RES ovarian, 88.3%; with T-47D breast, 77%; with BT-549 breast it was 99.2%; in the assay on MDA-MB-435 melanoma it was 91.2%. Also, the growth was 67.5% in the assay on SW-620 colon; 40.9% in the assay with MCF7 breast; 72.8% in the assay with HCT-116 colon; 91.3% with HCC-2998 colon; 105% in the assay on KM12 colon.

In the case of `NNC(=O)C1CC2c3ccccc3C1c1ccccc12` (configuration not stated), the growth is 90.1% with RPMI-8226 leukemia; 102% in the assay on OVCAR-8 ovarian; 99.4% in the assay on OVCAR-5 ovarian; 106% in the assay with OVCAR-4 ovarian; 112% with SK-OV-3 ovarian; 110% in the assay on IGROV1 ovarian. Besides, the growth in the assay on OVCAR-3 ovarian was 102%; with HS 578T breast it was 102%; in the assay with NCI/ADR-RES ovarian, 103%; in the assay on T-47D breast, 112%; in the assay with BT-549 breast it was 102%; with MDA-MB-435 melanoma it was 106%. Besides, the growth with SW-620 colon is 108%; in the assay with MCF7 breast it was 101%; in the assay on HCT-116 colon, 108%; with HCC-2998 colon it was 101%; in the assay on KM12 colon, 115%.

On to `COc1ccc(C2CC(c3ccc(OC)c(OC)c3)=NN2C(=O)c2cc(OC)c(OC)c(OC)c2)cc1` (configuration not stated), for which the growth in the assay on RPMI-8226 leukemia is 50.2%; in the assay with OVCAR-8 ovarian it was 34.2%; in the assay with OVCAR-5 ovarian, 66.5%; in the assay on OVCAR-4 ovarian, 58.8%; in the assay with SK-OV-3 ovarian, 30.3%; in the assay on IGROV1 ovarian, 31.5%. The growth in the assay with OVCAR-3 ovarian is -45.1% (active); in the assay on HS 578T breast, -14% (active); in the assay with NCI/ADR-RES ovarian it was 13%; with T-47D breast, 36.4%; in the assay on BT-549 breast it was 27.6%; with MDA-MB-435 melanoma it was -26.6% (active). For the same molecule, the growth in the assay on SW-620 colon was 20.9%; in the assay on MCF7 breast, 27.6%; in the assay with HCT-116 colon, 20.6%; in the assay with HCC-2998 colon, 61.1%; with KM12 colon, 16.2%.

As for `Clc1nc(Cl)c2ncn(-c3ccccc3)c2n1`, the growth in the assay with RPMI-8226 leukemia is 108%; in the assay with OVCAR-8 ovarian it was 51.4%; with OVCAR-5 ovarian, 102%; with OVCAR-4 ovarian it was 68.9%; in the assay with SK-OV-3 ovarian, 88.4%; with IGROV1 ovarian, -48.8% (active). Also, the growth was 54.9% with OVCAR-3 ovarian; 12.4% in the assay on HS 578T breast; 92.6% in the assay with NCI/ADR-RES ovarian; 50.6% with T-47D breast; 86.2% in the assay with BT-549 breast; 64.5% in the assay with MDA-MB-435 melanoma. The growth was 36.5% in the assay on SW-620 colon; 54.8% with MCF7 breast; 32.1% with HCT-116 colon; 100% in the assay with HCC-2998 colon; 79.5% with KM12 colon.

These data come from PubChem BioAssay (NCI).
